{"source": "PubChem BioAssay (Tox21)", "note": "Records with an inconclusive call do not appear. Entries that show only a call come without a potency. A number with no mark means an inactive call. Calls of active or inactive are those of the source. The call rests on the fitted dose curve; in most records, active means well fitted cell-killing curve with a large enough effect in the repeat runs; inconclusive means weak or mixed curves, or effect the other way; inactive means flat fitted curve, though single readings scatter."}
{"test": "qHTS assay to identify small molecule agonists of the TGF-beta/Smad signaling pathway - cell viability counter screen (AID 1346829); further: top concentration of the series differs between compounds; nearly all actives have a fitted effect of over 45% in size", "conditions": "SBE-bla HEK293T viability, CellTiter-Glo luminescence, 5 h; series mostly up to 76.8 µM", "excerpt": "National Center for Advancing Translational Sciences [NCATS]\nNIH Chemical Genomics Center [NCGC]\nU.S. Environmental Protection Agency [EPA]\nNational Institutes of Environmental Health Sciences [NIEHS]\nNational Toxicology Program [NTP]\nU.S. Food and Drug Administration [FDA]\nTransforming growth factor beta (TGF-beta) superfamily consists of a large number of structurally related dimeric proteins that act as hormones or local mediators in regulating a wide range of biological functions. This superfamily includes TGF-betas themselves, the bone morphogenetic proteins (BMPs) and the activins. These ligands induce oligomerization of serine/threonine receptor kinases and phosphorylate the cytoplasmic signaling molecules of Smad protein family. CellSensor SBE-bla HEK 293T cell line (Life Technologies, Carlsbad, CA), responsive to TGF-beta was used to screen Tox21 10K compound library for identification of agonists/antagonists of the Smad signaling pathway. This cell line contains a beta-lactamase reporter gene under control of the Smad binding element (SBE) stably integrated into HEK 293T cells. Also cytotoxicity of the compounds was tested in parallel by measuring the cell viability using CellTiter-Glo assay system in the same wells.\nTox21 Assay Protocol Summary:\nSBE-bla HEK 293T cells were dispensed at 4,000/well in 6 uL of assay medium into black wall/clear-bottom 1536-well plates using a Multidrop Combi (ThermoFisher Scientific, Waltham, MA) dispenser. After the assay plates were incubated at 37 C and 5% CO2 for an overnight, 23 nL of compounds dissolved in DMSO, positive controls or DMSO only was transferred to the assay plate by a Pintool station (Kalypsys, San Diego, CA). The assay plates were incubated at 37 C and 5% CO2 for 5 hr. One uL of LiveBLAzer B/G FRET substrate (Life Technologies) was added using a Flying Reagent Dispenser (FRD, Aurora Discovery, San Diego, CA) and the plates were incubated at room temperature for 2 hr. Fluorescence intensity (405 nm excitation, 460 nm and 530 nm emissions) was measured using an Envision plate reader (PerkinElmer, Shelton, CT). For cytotoxicity read, 4 uL of CellTiter-Glo reagent (Promega Corporation, Madison, WI) was added to each well of the assay plates using FRD. After 30min incubation at room temperature, the luminescence intensity was measured using ViewLux plate reader (PerkinElmer)."}
{"smiles": "Nc1nc(-c2ccc([N+](=O)[O-])cc2)cs1", "Potency": "inactive"}
{"smiles": "CC(CO)(CO)C(=O)O", "Potency": "inactive"}
{"smiles": "Cc1ccc(N(CCO)CCO)cc1", "Potency": "inactive"}
{"smiles": "CCCCCCCCCCCSCC(=O)O", "Potency": "inactive"}
{"smiles": "CCCCCCCC(=O)Oc1c(Br)cc(C#N)cc1Br", "Potency": "inactive"}
{"smiles": "CC(=O)OCCC1CCCCC1", "Potency": "inactive"}
{"smiles": "Cc1c[nH]c2ccccc12", "Potency": "inactive"}
{"smiles": "Cc1ccc2c(c1)CCCN2", "Potency": "inactive"}
{"smiles": "CC1CCc2nccnc21", "note": "(stereo not given)", "Potency": "inactive"}
{"smiles": "CCC(CO)(CO)[N+](=O)[O-]", "Potency": "inactive"}
{"smiles": "CC(C)C(=O)OCCOc1ccccc1", "Potency": "inactive"}
{"smiles": "CCOC(=O)c1ccc(NC(=O)CN2CCCCC2)cc1", "Potency": "inactive"}
{"smiles": "CC[C@H]1OC(=O)[C@H](C)[C@@H](O[C@H]2C[C@@](C)(OC)[C@@H](O)[C@H](C)O2)[C@H](C)[C@@H](O[C@@H]2O[C@H](C)C[C@H](N(C)C)[C@H]2O)[C@](C)(O)C[C@@H](C)C(=O)[C@H](C)[C@@H](O)[C@]1(C)O", "Potency": "inactive"}
{"smiles": "CCOC(=O)c1c(N)sc2c1CCN(Cc1ccccc1)C2", "Potency": "inactive"}
{"smiles": "COC(OC)OC", "Potency": "inactive"}
{"smiles": "Cc1ccc2c(c1[N+](=O)[O-])C(=O)c1ccccc1C2=O", "Potency": "inactive"}
{"smiles": "CC(=O)OCCC(C)CC(C)(C)C", "note": "(stereo not given)", "Potency": "inactive"}
{"smiles": "Cc1cccc(C)c1NC(=O)c1cc(S(N)(=O)=O)c(Cl)cc1O", "Potency": "inactive"}
{"smiles": "CN(C)CC/C=C1\\c2ccccc2Sc2ccc(Cl)cc21", "Potency": "inactive"}
{"smiles": "O=C(C(=O)c1ccco1)c1ccco1", "Potency": "inactive"}
{"smiles": "CC(=O)OC(C)C[N+](C)(C)C", "note": "(stereo not given)", "Potency": "inactive"}
{"smiles": "Cc1oc(=O)oc1COC(=O)[C@@H]1N2C(=O)[C@@H](NC(=O)[C@H](N)c3ccccc3)[C@H]2SC1(C)C", "Potency": "inactive"}
{"smiles": "Cc1cc(CCC(=O)OCCOCCOCCOC(=O)CCc2cc(C)c(O)c(C(C)(C)C)c2)cc(C(C)(C)C)c1O", "Potency": "inactive"}
{"smiles": "CCC(CO)(CO)CO", "Potency": "inactive"}
{"smiles": "O=C(O)c1cc(Cl)cc(Cl)c1O", "Potency": "inactive"}
{"smiles": "CSSc1ccoc1C", "Potency": "inactive"}
{"smiles": "CCC(C)(C)C(=O)O", "Potency": "inactive"}
{"smiles": "CCCCCCCCCCCCCOC(=O)CCSCCC(=O)OCCCCCCCCCCCCC", "activity change, negative = cytotoxicity": "-1.41% [at 15.8 µM]"}
{"smiles": "O=C(c1ccccc1)c1ccc(O)cc1", "Potency": "inactive"}
{"smiles": "CC(C)(C)C1(CCc2ccc(Cl)cc2)CO1", "note": "(stereo not given)", "Potency": "inactive"}
{"smiles": "CO[C@@H]1[C@@H](OC)[C@H](C)[C@@](O)(CC(=O)O)O[C@H]1[C@H](C)[C@H]1O[C@@]2(CC[C@@](C)([C@H]3CC[C@@](C)([C@@H]4O[C@@H]([C@H]5O[C@](C)(O)[C@H](C)C[C@@H]5C)C[C@@H]4OC4C[C@H](OC)[C@@H](OC)[C@H](C)O4)O3)O2)C[C@H](O)[C@H]1C", "note": "(stereo not given in full)", "Potency": "inactive"}
{"smiles": "COc1cc(C(C)=O)ccc1OCCCN1CCC(c2noc3cc(F)ccc23)CC1", "Potency": "inactive"}
{"smiles": "CCCCCCCCCCCCCC(=O)OCC(O)CO", "note": "(stereo not given)", "Potency": "inactive"}
{"smiles": "COc1ccc(C(=O)NCc2ccc(OCCN(C)C)cc2)cc1OC", "Potency": "inactive"}
{"smiles": "Nc1ccc(N=Nc2ccc(N)cc2)cc1", "Potency": "inactive"}
{"smiles": "CCCCCc1ccco1", "Potency": "inactive"}
{"smiles": "CCCCCCC(O)CCOC(C)=O", "note": "(stereo not given)", "Potency": "inactive"}
{"smiles": "CC(C)(O)c1coc(S(=O)(=O)NC(=O)Nc2c3c(cc4c2CCC4)CCC3)c1", "Potency": "inactive"}
{"smiles": "O=C1OC[C@H](Cc2cccc(O)c2)[C@H]1Cc1cccc(O)c1", "Potency": "inactive"}
{"smiles": "CNS(=O)(=O)c1cc(C(=O)N2CCC(CCN3C4CCC3CC(n3c(C)nc5ccccc53)C4)(c3cccc(F)c3)CC2)c(Cl)cc1F", "note": "(stereo not given)", "Potency": "inactive"}
